A number with no mark means an inactive call. For part of these data: Results with a measured potency or affinity are listed apart. Activity calls are given as the source filed them. The rule behind the calls is not given here.
How the values were obtained:
[1] = Ebola virus entry assay, green fluorescence channel
[2] = Ebola virus entry assay, blue channel fluorescence
[3] = Ebola virus entry assay, ratio channel
[4] = Ebola virus entry assay, green channel fluorescence
[5] = Ebola virus entry assay, reporter ratio channel; Channel type: primary
[6] = Ebola virus entry assay, blue channel (ratio component)
Throughout, for efficacy: 0% is about no effect.

Row | Compound | efficacy [1] | outcome [2] | outcome [3] | outcome [4] | outcome [5] | outcome [6] | AC50 [3] | AC50 [5]
1 | COc1nc(C)nc(Cl)c1NC1=NCCN1 | -23.1% | inactive | inactive | inactive | inactive | inactive |  | 
2 | C=C(C)C(=O)OCC(O)CO (configuration not stated) | -24.2% | inactive | inactive | inactive | inactive | inactive |  | 
3 | CCC(CC)(CC(=O)Nc1cccc(/C=C/c2nc(C3CCC3)cs2)c1)C(=O)O | -22.5% | inactive | inactive | inactive | inactive | inactive |  | 
4 | N[C@@H](CSSC[C@H](N)C(=O)O)C(=O)O | -14.5% | inactive | inactive | inactive | inactive | inactive |  | 
5 | CCOC(=O)c1ccc(C#Cc2ccc3c(c2)C(C)(C)CCS3)nc1 | 24% | inactive | inactive | inactive | inactive | inactive |  | 
6 | CCN(CC)CCNC(=O)c1cc(Br)c(N)cc1OC | 15.9% | inactive | inactive | inactive | inactive | inactive |  | 
7 | COC(=O)c1cc(S(N)(=O)=O)ccc1OC | -31.2% | inactive | inactive | inactive | inactive | inactive |  | 
8 | CC(C)(Oc1ccc(CCNC(=O)c2ccc(Cl)cc2)cc1)C(=O)O | -16.5% | inactive | inactive | inactive | inactive | inactive |  | 
9 | COC(=O)C1=C(C)NC(COC(N)=O)=C(C(=O)OC(C)C)C1c1cccc(Cl)c1Cl (configuration not stated) | 27.1% | inactive |  | inactive |  | inactive | 22.4 µM (active) | 22.4 µM (active)
10 | CCOC(=O)c1cccc(N)c1 | 16.6% | inactive | inactive | inactive | inactive | inactive |  | 
11 | CCN(CC)CC(=O)Nc1c(C)cccc1C | 11% | inactive | inactive | inactive | inactive | inactive |  | 
12 | C#CCN(C)Cc1ccccc1 | -14.7% | inactive | inactive | inactive | inactive | inactive |  | 
13 | CCn1ccnc1CC1COc2ccccc2O1 (configuration not stated) | -17.5% | inactive | inactive | inactive | inactive | inactive |  | 
14 | CC(C)C(=O)OCc1cccc(OC(=O)[C@@H]2N3C(=O)[C@@H](NC(=O)Cc4ccccc4)[C@H]3SC2(C)C)c1 | -28.9% | inactive | inactive | inactive | inactive | inactive |  | 
15 | Cc1ncc2n1-c1ccc(Cl)cc1C(c1ccccc1F)=NC2 | -12% | inactive | inactive | inactive | inactive | inactive |  | 
16 | CCCCN(CCN(CCCC)C(=O)N1CCOCC1)C(=O)N1CCOCC1 | 15.6% | inactive | inactive | inactive | inactive | inactive |  | 
17 | CNC(=O)Oc1cccc2ccccc12 | 18.8% | inactive | inactive | inactive | inactive | inactive |  | 
18 | CCCCN1CCCC[C@H]1C(=O)Nc1c(C)cccc1C | 30% | inactive | inactive | inactive |  | inactive |  | 39.8 µM (active)
19 | C[C@]12CCC(=O)C=C1CC[C@@H]1[C@@H]2C(=O)C[C@@]2(C)[C@H]1CC[C@]2(O)C(=O)CO | 28.7% | inactive | inactive | inactive | inactive | inactive |  | 

Row | Compound | efficacy [1] | outcome [2] | outcome [3] | outcome [4] | outcome [5] | outcome [6] | AC50 [3] | AC50 [5]
20 | CCN(CC)C(=O)C1CN2CCc3cc(OC)c(OC)cc3C2CC1OC(C)=O (configuration not stated) | -20.8% | inactive | inactive | inactive | inactive | inactive |  | 
21 | O=c1[nH]cnc2c1ncn2[C@@H]1O[C@H](CO)[C@@H](O)[C@H]1O | -42.8% | inactive | inactive | inactive | inactive | inactive |  | 
22 | O=C(O)c1cccc(-c2noc(-c3ccccc3F)n2)c1 | 13.1% | inactive | inactive | inactive | inactive | inactive |  | 
23 | CC(C)[N+](C)(CCC(C(N)=O)(c1ccccc1)c1ccccc1)C(C)C | 13.5% | inactive | inactive | inactive | inactive | inactive |  | 
24 | COc1ccc2[nH]c(S(=O)Cc3ncc(C)c(OC)c3C)nc2n1 (configuration not stated) | 29.9% | inactive | inactive | inactive | inactive | inactive |  | 
25 | NCCNC(=O)c1ccc(Cl)cn1 | -25.1% | inactive | inactive | inactive | inactive | inactive |  | 
26 | CN(C)CCCO[C@@H]1[C@H]2OC(C)(C)O[C@H]2O[C@@H]1C(O)CO (some centres not stated) | -11.8% | inactive | inactive | inactive | inactive | inactive |  | 
27 | O=C(O)Cc1ccccc1 | -19.3% | inactive | inactive | inactive | inactive | inactive |  | 
28 | CC(=O)Nc1ccn(C2COC(COC(=O)c3ccccc3)O2)c(=O)n1 (configuration not stated) | -16% | inactive | inactive | inactive | inactive | inactive |  | 
29 | Nc1ccc(S(=O)(=O)Nc2cnc3ccccc3n2)cc1 | -10.5% | inactive | inactive | inactive | inactive | inactive |  | 
30 | CN1[C@@H]2CC[C@H]1CC(OC(=O)c1c[nH]c3ccccc13)C2 (some centres not stated) | 45% | inactive | inactive | inactive |  | inactive |  | 39.8 µM (active)
31 | O=C(O)CCNC(=O)c1ccccc1 | -15.3% | inactive | inactive | inactive | inactive | inactive |  | 
32 | COCc1c(C(C)C)nc(C(C)C)c(/C=C/[C@@H](O)C[C@@H](O)CC(=O)O)c1-c1ccc(F)cc1 | 9.5% | inactive | inactive | inactive | inactive | inactive |  | 
33 | Cc1ncc(CSSCc2cnc(C)c(O)c2CO)c(CO)c1O | -36.5% | inactive | inactive | inactive | inactive | inactive |  | 
34 | CC(NC(CCc1ccccc1)C(=O)O)C(=O)N1C(=O)N(C)CC1C(=O)O (configuration not stated) | -14.7% | inactive | inactive | inactive | inactive | inactive |  | 
35 | CC(C)NC(=O)c1ccc(C=O)cc1 | 10.7% | inactive | inactive | inactive | inactive | inactive |  | 
36 | COc1ccc(OC(=O)N(CC(=O)O)Cc2ccc(OCCc3nc(-c4ccccc4)oc3C)cc2)cc1 | -17% | inactive | inactive | inactive | inactive | inactive |  | 
37 | O=c1ccc2ccccc2o1 | 11.1% | inactive | inactive | inactive | inactive | inactive |  | 
38 | CC(=O)[C@@]1(O)CC[C@H]2[C@@H]3CCC4=CC(=O)CC[C@]4(C)[C@H]3CC[C@@]21C | -9% | inactive | inactive | inactive | inactive | inactive |  | 

Row | Compound | efficacy [1] | outcome [2] | outcome [3] | outcome [4] | outcome [5] | outcome [6] | AC50 [3] | AC50 [5]
39 | Cc1ccc(Nc2c(F)cccc2Cl)c(CC(=O)O)c1 | -7.19% | inactive | inactive | inactive | inactive | inactive |  | 
40 | O=C1O[C@H]([C@@H](O)CO)C(O)=C1O | -34.4% | inactive | inactive | inactive | inactive | inactive |  | 
41 | N#Cc1nn(-c2c(Cl)cc(C(F)(F)F)cc2Cl)c(N)c1S(=O)C(F)(F)F (configuration not stated) | 9.5% | inactive | inactive | inactive | inactive | inactive |  | 
42 | c1ccc2[nH]c(-c3cscn3)nc2c1 | -29.7% | inactive | inactive | inactive | inactive | inactive |  | 
43 | CCOC(=O)NNc1nncc2ccccc12 | -15.2% | inactive | inactive | inactive | inactive | inactive |  | 
44 | C[C@H]1NCc2cc(-c3ccc4c(=O)c(C(=O)O)cn(C5CC5)c4c3OC(F)F)ccc21 | -19.7% | inactive | inactive | inactive | inactive | inactive |  | 
45 | O=C(CCCCCCCCC#CI)Oc1ccccc1 | -20.5% | inactive | inactive | inactive | inactive | inactive |  | 
46 | Cc1cc(C(C)(C)C)c(O)c(C(C)(C)C)c1 | -23% | inactive | inactive | inactive | inactive | inactive |  | 
47 | O=C(CCCCC(=O)Nc1c(I)cc(I)c(C(=O)O)c1I)Nc1c(I)cc(I)c(C(=O)O)c1I | 11.5% | inactive | inactive | inactive | inactive | inactive |  | 
48 | COc1cc(NS(=O)(=O)c2ccc(N)cc2)ncn1 | 14.9% | inactive | inactive | inactive | inactive | inactive |  | 
49 | Nc1ccccc1C(=O)OCC(O)CO (configuration not stated) | -15.8% | inactive | inactive | inactive | inactive | inactive |  | 
50 | O=C(O)CN(CCOCCOCCN(CC(=O)O)CC(=O)O)CC(=O)O | 19.2% | inactive | inactive | inactive | inactive | inactive |  | 
51 | CC(=O)N1C[C@H](O)C[C@H]1C(=O)O | 24.5% | inactive | inactive | inactive | inactive | inactive |  | 
52 | C[C@H]1COc2c(C3(N)CC3)c(F)cc3c(=O)c(C(=O)O)cn1c23 | 9.63% | inactive | inactive | inactive | inactive | inactive |  | 
53 | CS(=O)(=O)c1ccc(-c2cn3ccccc3n2)cc1 | -11.6% | inactive | inactive | inactive | inactive | inactive |  | 
54 | CC(=O)OC/C=C(C)/C=C/C=C(C)/C=C/C1=C(C)CCCC1(C)C | -18.2% | inactive | inactive | inactive | inactive | inactive |  | 
55 | O=C1Nc2ccccc2C1(c1ccc(O)cc1)c1ccc(O)cc1 | -14% | inactive | inactive | inactive | inactive | inactive |  | 
56 | NS(=O)(=O)c1cc2c(cc1Cl)NCNS2(=O)=O | 14.8% | inactive | inactive | inactive | inactive | inactive |  | 
57 | Oc1c(Br)cc(Br)cc1Br | -9.36% | inactive | inactive | inactive | inactive | inactive |  | 

— PubChem BioAssay (NCATS)
